# Data from the supplement of paper PMC6555819.
# Experiments:
# Assay in all cases: PBM binding z-score (relative to random genomic background probes); higher = stronger binding; sequences stand for … in GC…GCGATTGACAGCGTAGAATGAAGG
# [1] = system: RARb homodimer (NR concentration 270 nM)
# Procedure, shortened: (§1)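 Each nuclear receptor dimer, without ligand, was incubated for 1 h on custom Agilent 4×180K protein-binding microarrays. Binding was detected with antibodies against each partner (one per run), and scanned fluorescence was regression-normalized. The binding z-scores are referenced to random human genomic background probes.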
# [2] = system: RARg:RXRa (NR concentration 270 nM, RXRa partner concentration 90 nM)
# Procedure, shortened: as §1
# [3] = system: RARg homodimer (NR concentration 270 nM)
# Procedure, shortened: as §1
# [4] = system: RXRa DBDmut IVT, anti-RXR (DBD mutation: RXRa K156A/R161A, NR concentration 90 nM)
# Procedure, shortened: as §1
# [5] = system: RXRa homodimer (NR concentration 180 nM)
# Procedure, shortened: as §1
# [6] = system: THRa:RXRa (NR concentration 90 nM, RXRa partner concentration 90 nM)
# Procedure, shortened: as §1
# [7] = system: THRa homodimer (NR concentration 90 nM)
# Procedure, shortened: as §1
# [8] = system: VDR homodimer (NR concentration 270 nM)
# Procedure, shortened: as §1
Sequence,PBM binding z-score [1],PBM binding z-score [2],PBM binding z-score [3],PBM binding z-score [4],PBM binding z-score [5],PBM binding z-score [6],PBM binding z-score [7],PBM binding z-score [8]
TCATATAGGTAAACAGGTGAAAGGCCGTAAGTTA,1.29,0.793,0.375,1.61,1.2,0.682,0.262,0.499
AAAACGAGGGCACGCTGAGTTGATAGCAGAGTAG,1.08,2.13,2.34,2.08,1.62,1.94,0.0518,2.26
TCCTGTAGATCAAAGGTTAAGAAAGCCGAAGCCT,1.39,1.89,0.87,0.61,3.17,1.24,-0.54,-0.182
ATCGAAAGCTCGTGAGGTGAGTATACAGAAAGGC,-0.145,-0.029,0.239,-0.842,-0.0851,1.52,0.723,-0.704
TCATATAGGTAAATGATAGGTGAAAGTCCGATCT,0.731,0.906,0.775,1.92,1.15,0.682,0.132,0.346
CGTCCATGGTCAATGCTAGGTCAGTGAAAGCATT,2.59,2.58,1.9,0.0994,0.519,1.9,0.665,-0.0955
CGAACTAGGTCATTGACGGGACAGTGAATAGTAA,2.6,4.41,4.35,2.41,2.61,2.63,0.664,0.927
GGTGCTAGGTCAACTGATGGTCAGCTAAAGCTCG,3.76,5.3,5.75,1.28,2.7,2.99,1.07,0.446
CGTCCAAGGTCAGAGAGGTCAGTCAATGCCGAGT,5.37,6.53,7.2,3.32,5.76,4.46,2.83,5.88
ATCTCTAAGTAAAGATAGTTCAGTGAATGCAAAT,0.667,0.945,0.889,0.232,0.538,0.429,-0.328,0.578
CCTTACGGGTCGCTCCAGGTTATAGCATCGGAGT,1.07,0.907,1.08,0.0194,1.14,4.18,0.109,0.177
CAAACTAGGTCAAAGGTCAAAGGCGAGCCAACCA,5.32,9.06,7.75,3.02,10.4,4.91,1.64,3
CATACAGGGTCAGCTAGGCCAGAGTTGGGACGGC,3.24,4.28,4.57,1.31,4.06,3.02,0.732,1.33
AGAATGAGGTTAAGATGAGGGAAACAGAATACAT,1.16,2.21,1.62,1.17,2.38,2.61,0.911,0.657
TGAATGAGGTTCAAGATCAGGGAACGTGGCGTCG,0.237,1.24,0.706,2.14,1.66,0.882,-0.612,1.64
ACTACCAGGCCAAGTTTGGGTCACTCAAACAAAG,2.49,2.52,1.72,0.137,0.944,2.86,1.72,0.598
TAGCCTATGTCATGCGGGCCAGTATAGTGTCGGC,-0.116,-0.1,-0.059,-0.904,0.0276,-0.313,-0.992,-0.661
CCGACCGGGGCAAGGTTACCATAACGCACAGCCA,1.54,1.65,1.73,-0.596,1.39,1.64,0.837,0.12
CAAACTAGGTCAAGAGGTCAAATTCCGCTTCCCG,5.63,8.27,7.69,2.86,8.31,4.58,2.73,4.49

Sequence,PBM binding z-score [1],PBM binding z-score [2],PBM binding z-score [3],PBM binding z-score [4],PBM binding z-score [5],PBM binding z-score [6],PBM binding z-score [7],PBM binding z-score [8]
ACTAGTTGGACAGCTGAGGTCACACACAATTCGG,4.06,3.66,3.43,1.09,3.85,4.57,4.93,2.99
ATATGTAGGTTAGCTGTGGTCATTCAGACTAGGC,1.13,0.752,0.985,0.139,0.643,3.29,-0.0944,0.494
ATCTCTAGGTAACAAGTTCAGTGGAAGAGAGGAC,1.89,1.22,1.25,1.13,0.888,1.56,1.13,2.02
CGAACTCGGTCAGAACAGGACAGTGAAGGATGAT,1.03,1.4,1.81,0.172,0.348,1.78,-0.368,0.368
TGGAGTAGGTTAGGGGCATTCAGAATGGCGTCGA,1.6,0.847,0.846,-0.404,0.803,1.51,1.06,1.57
AATACAGGGTCATCGTAGGCAAGAGTACGCACAG,3.24,5.6,5.07,3.51,6.7,4.16,1.5,3.96
TCGAGTAGGTTAGGGGTATTCAGAATGGCGTCGA,0.614,0.141,-0.12,0.297,0.649,0.317,0.194,0.305
ACCAGCAGGCCAAGTTTGGGTCACTCAAACAAAG,2.33,2.44,1.51,-0.217,0.731,2.61,0.952,0.435
AGTCAAAGTTCAGGACGAGTTAACGTAAAGCACG,3.1,4.4,4.71,2.71,3.19,2.57,0.422,2.59
CCTTACGGGTCACGAGGTTATACCACGACGAGCG,3.83,6.22,5.35,1.77,7.21,3.84,1.13,2.24
AGAATTAGGTTATACGTAGATCAGGGAAGAAAGT,0.51,0.538,0.552,0.428,0.592,0.759,0.539,0.454
ATCTCTAGGTAAAGTTCAGTGATAGATCGATAGA,2.44,2.15,2.58,1.56,1.42,1.2,0.236,2.09
TGAATGAGGTTAAAGTTCAGGGAACGTGGCGTCG,3.35,4.76,2.66,1.93,6.97,3.63,0.772,2.62
TCAGACAGGTGAAGCTAACTCAGGTACGCAGTCG,0.0204,0.241,0.351,0.962,0.617,0.525,-0.351,-0.124
TAGCCTAGGTCAAGGGCCAGTATACCACGCGAAC,3.4,4.09,4.75,0.34,3.58,2.78,0.832,0.272
CGAACTAGGTCAGAACAGGTCAGTGAAGGATGAT,3.88,3.47,4.34,1.03,2.22,4.08,0.526,0.955
ATCGAAAGGTCGTGAGGAGAGTATACAGAAAGGC,2.56,4.52,4.04,1.59,5.22,2.7,0.251,0.69
GCTTACGGGTTAAAGGTTATAGCATGAATAGAAT,1.74,3.66,1.37,0.714,6.82,2.8,0.253,0.558
TCGGGTAGGTTACCAATGGGGCATTCAGCTTTCT,1.04,1.63,0.754,0.101,0.683,0.482,0.377,0.0681

Sequence,PBM binding z-score [1],PBM binding z-score [2],PBM binding z-score [3],PBM binding z-score [4],PBM binding z-score [5],PBM binding z-score [6],PBM binding z-score [7],PBM binding z-score [8]
ATCTCTAGGTAAAGATAGTTCAGTAAATGCAAAT,1.08,0.439,0.876,0.336,0.446,0.803,0.595,0.651
TCTGCTAGGTCAACAATGGTCAGCTAATCTGCTA,3.37,4.13,4.92,1.33,2.64,3.08,0.805,-0.0461
ATCGAAAGGTCGACGAGGTGAGTACACACCGTTT,3.26,4.26,4.18,1.34,4.5,3.7,1.06,2.27
CCAGAAAGGTGAGAAGGTAACTCAGCCTCGATTA,1.43,2.36,1.91,0.256,1.53,0.725,0.0189,-0.238
TGAATGAGGTTATATGATCAGGGAACGTTGCAAA,0.492,1.64,0.971,1.26,2.06,1.98,0.364,0.855
ATCTCTAGCTAACCAAGTTCAGTGAATGCCGAAC,1.01,0.314,0.399,0.573,0.0234,0.509,0.214,2.29
CAAACTAGGTCCCGAAAGGTCAAAGTCGAATGAC,4.87,5.77,5.09,1.4,6.66,4.1,1.43,2.66
ATCTCTAGGTAAGACTCAGTTCCGTGAAGAACGC,0.119,-0.049,-0.0446,0.432,-0.116,0.287,0.766,0.435
GGAACGAGGGGAAGTTGATAGCAGAGTTTGATGG,0.255,-0.0496,-0.0365,0.431,0.0141,-0.105,0.182,0.565
CATACAGGGTCAGATAGGCCAGAGTAGGGACGGC,2.99,4.18,4.16,1.83,3.75,2.81,0.777,1.47
ACTAGCAAGCCAAGGGTCACTCAAGATTAGTCCG,3.62,3.45,3.58,0.334,3.69,2.51,0.0458,1.08
TCTCGGAGGACATGAAGGTCAGAGCTTTCCAGAG,3.3,2.47,2.57,0.811,1.44,2.28,0.338,1.2
TCGAGTAGGTTCGGGGCATTCAGAATGGCGTCGA,-0.0297,-0.387,-0.609,0.913,-0.159,0.428,-0.274,1.09
GCGACTGGGGCAAAGCAGGTTACCATAAGGTTGG,1.15,0.472,0.712,-0.374,0.33,2.84,0.0306,-0.59
ATCTCTAGGTAAGACTCAATTCAGTGAAGAACGC,0.0312,0.0724,0.455,0.244,0.0675,0.381,0.522,0.603
GCTTACGGGTAAAAGGTTATAGCATGAATAGAAT,1.59,2.68,1.35,0.423,3.38,1.64,-0.0699,0.48
ACAGACAGGTGAATGAAGGTAACTCAGCTGGACG,0.0507,0.439,0.784,-0.296,0.534,2.08,-0.448,-0.781
CCGACTGGGGCAAGGTTACCGTAACGCACAGCCA,1.39,1.08,1.28,-0.694,1.04,1.22,0.42,-0.25
